Measured values taken from PubChem BioAssay (Tox21).
Values joined by “and” are separate entries in the source; they are usually repeats but may differ in a detail not shown here. Equal values may be shown once. Inconclusive results are not listed. Where a structure was tested more than once in an assay, its records may differ in their call. Active and inactive are the calls of the source. Unless noted, the call rests on the fitted dose curve; in most records, active means well fitted curve in the direction sought with a large enough effect in the repeat runs; inconclusive means weak or mixed curves; inactive means no such curve, though single readings can be large; an effect the other way counts as inactive or inconclusive.

How the values were obtained:
[1] = biological target: Retinoic acid receptor RXR-alpha (Homo sapiens) (UniProt P19793); assay: qHTS assay to identify small molecule agonists of the RXR signaling pathway (AID 1159527; calls by dose curve; further: nearly all actives have a fitted effect of over 35% in size; further: potency means the concentration at half of the fitted maximal effect)
Retinoic acid receptor RXR-alpha (Homo sapiens), sequence (P19793 whole entry, looked up): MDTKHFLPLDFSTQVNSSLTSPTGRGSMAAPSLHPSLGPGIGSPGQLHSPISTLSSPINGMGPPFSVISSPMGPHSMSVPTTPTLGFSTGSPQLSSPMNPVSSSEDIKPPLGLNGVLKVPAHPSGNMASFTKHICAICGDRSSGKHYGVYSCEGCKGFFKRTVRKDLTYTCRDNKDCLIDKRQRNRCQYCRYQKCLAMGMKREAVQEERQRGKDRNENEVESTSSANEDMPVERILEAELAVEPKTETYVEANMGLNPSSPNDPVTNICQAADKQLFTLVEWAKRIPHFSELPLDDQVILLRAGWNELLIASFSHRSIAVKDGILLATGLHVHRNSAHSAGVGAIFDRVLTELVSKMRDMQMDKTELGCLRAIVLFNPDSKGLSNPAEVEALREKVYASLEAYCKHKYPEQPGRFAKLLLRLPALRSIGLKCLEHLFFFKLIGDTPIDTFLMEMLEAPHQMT
Summary of the method: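 qHTS of the Tox21 10K library in GeneBLAzer RXR-alpha HEK 293T cells carrying a beta-lactamase reporter […]; 16 hr treatment, 9-cis retinoic acid as agonist control, FRET read-out.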

[2] = qHTS assay to identify small molecule agonists of the RXR signaling pathway - cell viability counter screen (AID 1159529); further: nearly all actives have a fitted effect of over 50% in size; further: potency means the concentration at half of the fitted maximal effect
Summary of the method: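 Cell viability is measured by CellTiter-Glo luminescence, 30 min at room temperature, in wells already read for beta-lactamase. Engineered HEK 293T cells (RXR-alpha-UAS-bla) are dosed 16 hr at 37 C. Tetraoctyl ammonium bromide serves as positive control.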

[3] = qHTS assay to identify small molecule antagonists of the retinoid acid receptor (RAR) signaling pathway - cell viability counter screen (AID 1159551); further: nearly all actives have a fitted effect of over 35% in size
Summary of the method: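 Retinol-stimulated (1 uM final) C3RL4 cells, compound 6 h, 37 C; readout CellTiter-Glo luminescence (ATP) after 30 min RT incubation.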

[4] = qHTS assay to identify small molecule antagonists of the retinoic acid receptor (RAR) signaling pathway (AID 1159552; further: nearly all actives have a fitted effect of over 50% in size; further: potency means the concentration at half of the fitted maximal effect)
Summary of the method: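 Quantitative HTS in C3RL4 RARE-luciferase reporter cells. Compounds were added with 1 uM (final) retinol; luminescence was read after 6 hr.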

[5] = qHTS assay to identify small molecule agonists of the retinoic acid receptor (RAR) signaling pathway (AID 1159553); further: potency means the concentration at half of the fitted maximal effect
Summary of the method: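 Reporter readout comes from luciferase under RARE control in C3RL4 cells; compound exposure lasts 6 hr at 37 C in 5% CO2, and luminescence is recorded following a 30 min room-temperature incubation with reagent.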

[6] = qHTS assay to identify small molecule antagonists of the estrogen related receptor (ERR) signaling pathway from Tox21 library - cell viability counter screen (AID 1224834); further: nearly all actives have a fitted effect of over 30% in size; further: potency means the concentration at half of the fitted maximal effect
Summary of the method: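 After 17.5 h of compound exposure at 37 C, ERR cells are incubated with CellTiter-Fluor for 30 min and fluorescence intensity serves as the viability measure.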

[7] = biological target: Luciferin 4-monooxygenase (Photinus pyralis) (UniProt P08659); assay: qHTS assay to identify small molecule inhibitors of firefly luciferase (AID 1224835); further: nearly all actives have a fitted effect of over 25% in size; further: potency means the concentration at half of the fitted maximal effect
Luciferin 4-monooxygenase (Photinus pyralis), sequence (P08659 whole entry, looked up): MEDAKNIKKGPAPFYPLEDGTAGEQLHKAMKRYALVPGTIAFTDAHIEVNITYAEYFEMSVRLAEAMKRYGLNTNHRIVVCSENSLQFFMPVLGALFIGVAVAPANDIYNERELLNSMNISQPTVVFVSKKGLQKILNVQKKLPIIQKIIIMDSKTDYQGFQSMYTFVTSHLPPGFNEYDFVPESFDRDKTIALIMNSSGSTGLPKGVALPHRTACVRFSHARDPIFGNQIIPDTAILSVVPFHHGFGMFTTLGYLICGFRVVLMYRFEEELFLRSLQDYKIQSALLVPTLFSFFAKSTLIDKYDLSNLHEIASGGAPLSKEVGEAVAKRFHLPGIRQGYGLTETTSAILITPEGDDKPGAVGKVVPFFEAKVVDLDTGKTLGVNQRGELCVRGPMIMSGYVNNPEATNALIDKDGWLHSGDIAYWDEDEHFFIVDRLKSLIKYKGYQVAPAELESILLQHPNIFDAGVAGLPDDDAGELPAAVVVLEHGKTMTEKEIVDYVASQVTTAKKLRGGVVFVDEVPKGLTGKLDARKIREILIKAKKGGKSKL
Summary of the method: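 Inhibition of purified Photinus luciferase is measured by luminescence. Substrate levels (D-luciferin, ATP) sit at their KM values. Each compound is tested in a concentration series.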

[8] = qHTS assay to identify small molecule agonists of the constitutive androstane receptor (CAR) signaling pathway - cell viability counter screen (AID 1224836); further: nearly all actives have a fitted effect of over 45% in size; further: potency means the concentration at half of the fitted maximal effect
Summary of the method: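 Counter screen multiplexed with the CAR reporter readout: HepG2 cells co-transfected with hCAR and the CYP2B6-2.2kb construct receive a 15-concentration compound series and 0.75 uM PK11195 (final), then CellTiter-Fluor fluorescence is read after 23 h.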

[9] = qHTS assay to identify small molecule antagonists of the constitutive androstane receptor (CAR) signaling pathway - cell viability counter screen (AID 1224837); further: series mostly up to about 92 µM; nearly all actives have a fitted effect of over 45% in size
Summary of the method: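 Counter screen run in HepG2-CYP2B6-hCAR cells: 4 hr settle, compound titration (15 concentrations) with 50 nM CITCO, 23 hr at 37 C/5% CO2, CellTiter-Fluor fluorescence.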

[10] = qHTS assay to identify small molecule antagonists of the estrogen related receptor signaling pathway with the pleiotropic PPARgamma coactivator (PGC) from Tox21 10K library - cell viability counter screen (AID 1224840; active means well fitted cell-killing curve with a large enough effect in the repeat runs, not every such curve was filed as active; further: nearly all actives have a fitted effect of over 40% in size; further: potency means the concentration at half of the fitted maximal effect)
Summary of the method: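 Following seeding of 2,000 PGC/ERR cells/well and 6 hours' incubation, test compounds were delivered in DMSO. The plates then sat 17.5 hours at 37 C before a fluorogenic live-cell protease reagent (CellTiter-Fluor) was read after 30 min.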

[11] = biological target: Thyrotropin receptor (Homo sapiens) (UniProt P16473); assay: qHTS assay to identify small molecule agonists of the thyroid stimulating hormone receptor (TSHR) signaling pathway (AID 1224843; calls by dose curve; further: nearly all actives have a fitted effect of over 45% in size; further: potency means the concentration at half of the fitted maximal effect)
Thyrotropin receptor (Homo sapiens), sequence (P16473 whole entry, looked up): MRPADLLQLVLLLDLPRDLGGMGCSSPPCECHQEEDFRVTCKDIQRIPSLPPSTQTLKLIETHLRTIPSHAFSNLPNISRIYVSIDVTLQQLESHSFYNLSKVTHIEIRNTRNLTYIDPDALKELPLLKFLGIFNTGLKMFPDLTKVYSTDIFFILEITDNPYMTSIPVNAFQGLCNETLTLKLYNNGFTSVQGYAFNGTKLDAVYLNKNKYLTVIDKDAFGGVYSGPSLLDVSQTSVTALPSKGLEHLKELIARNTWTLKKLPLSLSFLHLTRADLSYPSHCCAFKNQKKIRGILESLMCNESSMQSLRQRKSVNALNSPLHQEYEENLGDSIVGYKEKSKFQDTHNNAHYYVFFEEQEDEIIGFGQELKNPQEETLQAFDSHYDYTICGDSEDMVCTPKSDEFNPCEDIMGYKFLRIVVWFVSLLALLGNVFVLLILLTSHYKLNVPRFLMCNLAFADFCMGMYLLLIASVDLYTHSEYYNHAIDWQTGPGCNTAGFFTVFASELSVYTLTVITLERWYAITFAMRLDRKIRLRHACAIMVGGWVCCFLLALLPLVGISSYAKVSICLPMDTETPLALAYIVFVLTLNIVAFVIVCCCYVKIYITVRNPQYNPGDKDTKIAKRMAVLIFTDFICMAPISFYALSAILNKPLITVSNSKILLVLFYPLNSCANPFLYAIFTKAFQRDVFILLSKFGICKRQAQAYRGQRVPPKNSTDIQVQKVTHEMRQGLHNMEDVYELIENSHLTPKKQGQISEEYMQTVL
Summary of the method: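 Screening of the Tox21 10K collection used HEK293 cells engineered with TSHR at 800 cells per well. After a 30-min room-temperature compound exposure, HTRF cAMP reagents were added and fluorescence recorded 1 h later.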

[12] = qHTS assay to identify small molecule agonists of the hypoxia (HIF-1) signaling pathway - cell viability counter screen (AID 1224844; calls by dose curve; further: nearly all actives have a fitted effect of over 50% in size; further: potency means the concentration at half of the fitted maximal effect)
Summary of the method: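 Cells (HRE-bla ME-180, 2,000 per well) sat 5 hrs at 37C, got compound for 17 hrs, were read for CCF4-AM FRET, and were finally lysed with CellTiter-Glo for a 30 min room-temperature luminescence read.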

[13] = biological target: Nuclear receptor subfamily 1 group I member 3 (Homo sapiens) (UniProt Q14994); assay: qHTS assay to identify small molecule antagonists of the constitutive androstane receptor (CAR) signaling pathway (AID 1224838);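 further: HepG2 cells stably expressing hCAR with CYP2B6 luciferase reporter stimulated by CITCO; nearly all actives have a fitted effect of over 40% in size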
Nuclear receptor subfamily 1 group I member 3 (Homo sapiens), sequence (Q14994 whole entry, looked up): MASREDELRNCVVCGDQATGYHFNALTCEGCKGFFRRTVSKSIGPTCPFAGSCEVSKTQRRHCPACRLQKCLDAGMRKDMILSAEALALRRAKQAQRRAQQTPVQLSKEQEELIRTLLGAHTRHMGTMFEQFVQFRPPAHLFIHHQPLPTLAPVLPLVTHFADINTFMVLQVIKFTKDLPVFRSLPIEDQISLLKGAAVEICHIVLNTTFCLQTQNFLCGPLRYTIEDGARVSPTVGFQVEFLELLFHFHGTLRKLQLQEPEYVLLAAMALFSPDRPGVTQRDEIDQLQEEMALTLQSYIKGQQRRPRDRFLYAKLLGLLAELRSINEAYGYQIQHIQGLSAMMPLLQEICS
Summary of the method: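 Cell line: HepG2 double-stable for hCAR and CYP2B6-2.2kb reporter. Agonist: CITCO, 50 nM final. Compounds: 15 concentrations, 24 h, 37 C. Detection: ONE-Glo luminescence.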

[14] = biological target: Nuclear receptor subfamily 1 group I member 3 (Homo sapiens) (UniProt Q14994); assay: qHTS assay to identify small molecule agonists of the constitutive androstane receptor (CAR) signaling pathway (AID 1224839); further: nearly all actives have a fitted effect of over 15% in size; further: potency means the concentration at half of the fitted maximal effect
Summary of the method: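 A 15-concentration quantitative screen uses HepG2 cells co-transfected stably with human CAR and CYP2B6-2.2kb reporter. Treatment lasts 24 h with 0.75 uM PK11195 final present; ONE-Glo luminescence is the signal.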

[15] = qHTS assay to identify small molecule antagonists of the estrogen related receptor signaling pathway with the pleiotropic PPARgamma coactivator (PGC) cell viability counter screen (AID 1224822; further: series mostly up to about 46 µM)
Summary of the method: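 PGC/ERR cells were plated at 2,000 per well and allowed 6 h to settle before compound addition. Following 17.5 h at 37 C, CellTiter-Fluor reagent was added and fluorescence was read 30 min later.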

[16] = qHTS assay to identify small molecule antagonists of the estrogen related receptor (ERR) signaling pathway (AID 1224819;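 further: luminescence from an ERR-driven luciferase reporter measured with One-Glo reagent; series mostly up to about 46 µM; nearly all actives have a fitted effect of over 50% in size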)
Summary of the method: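 Luminescence readout (One-Glo, 30 min, RT) of ERR cell line after 18 h compound exposure at 37 C; cells seeded 2,000/well, pre-incubated 6 h, compounds pinned from DMSO stocks.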

[17] = qHTS assay to identify small molecule agonists of the estrogen related receptor (ERR) signaling pathway (AID 1224820)
Summary of the method: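 Cells: ERR line from NTP, 2,000/well. Pre-incubation 6 h, 37 C/5% CO2. Compound (DMSO) pin transfer, 18 h 37 C. One-Glo, 30 min RT, luminescence.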

[18] = system: estrogen-related receptor alpha (ERRalpha) with PGC-1alpha coactivator, human; assay: qHTS assay to identify small molecule antagonists of the estrogen related receptor signaling pathway with the pleiotropic PPARgamma coactivator (PGC) (AID 1224821; calls by dose curve)
Summary of the method: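 Luminescent read-out (One-Glo, 30 min at room temperature) following 18 h treatment of PGC/ERR cells at 37 C with compounds delivered in DMSO. Cells had settled 6 h at 37 C/5% CO2 before dosing.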

[19] = qHTS assay to identify small molecule agonists of the estrogen related receptor signaling pathway with the pleiotropic PPARgamma coactivator (PGC) (AID 1224823)
Summary of the method: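 Steps: plate PGC/ERR cells at 2,000 cells/well; incubate 6 h, 37 C/5% CO2; pin-transfer compounds (DMSO); incubate 18 h, 37 C; add One-Glo; 30 min RT; read luminescence.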

[20] = qHTS assay to identify small molecule antagonists of the estrogen related receptor signaling pathway with the pleiotropic PPARgamma coactivator (PGC) from Tox21 10K library (AID 1224841; call rule not given here; further: potency means the concentration at half of the fitted maximal effect)
Summary of the method: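 qHTS antagonist format: PGC/ERR cells, 2k/well, compound in DMSO by pin transfer after 6 h attachment, 18 h treatment at 37 C, One-Glo luminescence read at 30 min.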

Measured: Potency

NC(N)=NC(N)=NCCc1ccccc1
inactive: [1] | [2] | [3] | [4] | [5] | [6] | [7] | [8] | [9] | [10] | [11] | [12]

CCCCC/C(C=O)=C\c1ccccc1
inactive: [1] | [2] | [3] | [4] | [5] | [6] | [7] | [8] | [9] | [13] | [14] | [10] | [11] | [12]

C#C[C@]1(O)CC[C@H]2[C@@H]3CCc4cc(O)ccc4[C@H]3CC[C@@]21C
inactive: [1] | [2] | [3] | [4] | [5] | [7] | [8] | [9] | [12]
active: [6] 27.1 µM and 19.3 µM and 8.41 µM | [11] 13.6 µM and 21.7 µM and 8.41 µM

COc1ccccc1O
inactive: [1] | [2] | [3] | [15] | [6] | [7] | [8] | [9] | [13] | [14] | [10] | [11] | [12]

NCCNc1cccc2ccccc12
active: [4] 30.6 µM and 23.7 µM
68.5 µM (active) and inactive: [6]
inactive: [1] | [2] | [3] | [7] | [8] | [9] | [13] | [14] | [10] | [12]

O=c1c(-c2ccc(O)cc2)coc2cc(O)cc(O)c12
inactive: [2] | [3] | [4] | [15] | [6] | [8] | [9] | [13] | [10] | [11] | [12]
active: [5] 1.9 µM and 1.37 µM and 2.37 µM | [7] 13.9 µM and 11.2 µM and 9.77 µM | [14] 15.1 µM and 9.69 µM and 13.3 µM

CC(C)(C)CC(C)(C)c1ccc(O)c(-n2nc3ccccc3n2)c1
27.7 µM (active) and inactive: [14]
active: [11] 27.7 µM and 15.4 µM
inactive: [3] | [4] | [5] | [6] | [7] | [8] | [9] | [13] | [10] | [12]

CC(=O)/C=C/C1=C(C)CCCC1(C)C
inactive: [1] | [2] | [3] | [6] | [7] | [8] | [9] | [10] | [12]

O=C1OC(c2ccc(O)cc2)(c2ccc(O)cc2)c2ccccc21
inactive: [3] | [5] | [6] | [7] | [8] | [9] | [13] | [10] | [11] | [12]
48.6 µM (active) and inactive: [4]
active: [14] 60.7 µM and 8.63 µM and 4.73 µM
19.4 µM (active) and inactive: [2]

CCc1cc(C(N)=S)ccn1
inactive: [1] | [2] | [3] | [4] | [5] | [6] | [8] | [9] | [10] | [11] | [12]

CCn1cc(C(=O)O)c(=O)c2ccc(C)nc21
inactive: [1] | [2] | [3] | [4] | [5] | [7] | [8] | [9] | [11] | [12]

Cc1cccc(Nc2cc(Cl)nc(SCC(=O)O)n2)c1C
inactive: [2] | [3] | [4] | [5] | [6] | [7] | [8] | [9] | [13] | [14] | [10] | [11] | [12]

O=[N+]([O-])c1ccc(O)cc1
inactive: [1] | [2] | [3] | [4] | [5] | [7] | [13] | [14] | [11] | [12]
active: [6] 50.4 µM and 30.6 µM and 54.5 µM | [8] 50.4 µM | [10] 30.6 µM

O=C(O)Cc1cccc2ccccc12
inactive: [1] | [2] | [3] | [15] | [6] | [7] | [8] | [9] | [10] | [11]
inactive and 4.36 µM (active): [12]

C[C@]12CC[C@@H]3c4ccc(O)cc4CC[C@H]3[C@@H]1CCC2=O
inactive: [1] | [2] | [3] | [15] | [6] | [8] | [9] | [10] | [12]

NC(=O)N/N=C/c1ccc([N+](=O)[O-])o1
24.3 µM (active) and inactive: [20]
inactive and 27.3 µM (active): [6]
inactive: [2] | [3] | [16] | [17] | [18] | [15] | [19] | [7] | [13] | [14] | [10] | [11] | [12]
inactive and 13.8 µM (active): [1]
